From ChEMBL document CHEMBL1961873, “Compounds: GSK PKIS; Assays: Nanosyn kinase panel” (2012)

Key:
[1] = molecular target: T1, Ephrin type-B receptor 2 (Homo sapiens) (UniProt P29323); settings: at 1 µM
T1 sequence (whole entry): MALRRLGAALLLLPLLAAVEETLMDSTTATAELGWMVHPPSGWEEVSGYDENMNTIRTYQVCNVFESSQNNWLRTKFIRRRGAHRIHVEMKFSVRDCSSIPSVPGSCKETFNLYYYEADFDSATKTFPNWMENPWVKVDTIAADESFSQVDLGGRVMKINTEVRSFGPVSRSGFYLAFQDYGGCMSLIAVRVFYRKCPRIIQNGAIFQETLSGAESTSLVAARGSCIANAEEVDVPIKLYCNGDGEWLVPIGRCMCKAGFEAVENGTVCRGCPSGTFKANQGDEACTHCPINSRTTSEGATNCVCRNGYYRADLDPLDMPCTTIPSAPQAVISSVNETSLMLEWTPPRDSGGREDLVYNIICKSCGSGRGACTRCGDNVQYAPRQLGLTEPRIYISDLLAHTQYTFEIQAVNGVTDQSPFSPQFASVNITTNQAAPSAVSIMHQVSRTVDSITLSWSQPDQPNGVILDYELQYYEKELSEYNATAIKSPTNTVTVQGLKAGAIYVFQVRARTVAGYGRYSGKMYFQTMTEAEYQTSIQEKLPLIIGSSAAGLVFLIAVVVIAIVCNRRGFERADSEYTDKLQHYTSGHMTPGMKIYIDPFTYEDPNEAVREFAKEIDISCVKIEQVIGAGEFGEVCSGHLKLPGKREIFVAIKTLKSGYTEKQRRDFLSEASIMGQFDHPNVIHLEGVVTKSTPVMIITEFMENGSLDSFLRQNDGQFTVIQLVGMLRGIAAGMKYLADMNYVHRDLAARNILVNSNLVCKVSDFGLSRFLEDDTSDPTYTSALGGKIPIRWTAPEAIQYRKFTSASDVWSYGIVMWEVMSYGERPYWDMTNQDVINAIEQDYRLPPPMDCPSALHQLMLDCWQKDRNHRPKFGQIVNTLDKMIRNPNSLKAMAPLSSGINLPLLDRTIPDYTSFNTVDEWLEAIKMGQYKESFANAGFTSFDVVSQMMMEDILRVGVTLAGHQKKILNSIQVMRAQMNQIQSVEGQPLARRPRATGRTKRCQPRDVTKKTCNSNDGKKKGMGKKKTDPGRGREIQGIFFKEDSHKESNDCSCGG

[2] = molecular target: T2, Ephrin type-B receptor 3 (Homo sapiens) (UniProt P54753); settings: at 0.1 µM
T2 sequence (whole entry): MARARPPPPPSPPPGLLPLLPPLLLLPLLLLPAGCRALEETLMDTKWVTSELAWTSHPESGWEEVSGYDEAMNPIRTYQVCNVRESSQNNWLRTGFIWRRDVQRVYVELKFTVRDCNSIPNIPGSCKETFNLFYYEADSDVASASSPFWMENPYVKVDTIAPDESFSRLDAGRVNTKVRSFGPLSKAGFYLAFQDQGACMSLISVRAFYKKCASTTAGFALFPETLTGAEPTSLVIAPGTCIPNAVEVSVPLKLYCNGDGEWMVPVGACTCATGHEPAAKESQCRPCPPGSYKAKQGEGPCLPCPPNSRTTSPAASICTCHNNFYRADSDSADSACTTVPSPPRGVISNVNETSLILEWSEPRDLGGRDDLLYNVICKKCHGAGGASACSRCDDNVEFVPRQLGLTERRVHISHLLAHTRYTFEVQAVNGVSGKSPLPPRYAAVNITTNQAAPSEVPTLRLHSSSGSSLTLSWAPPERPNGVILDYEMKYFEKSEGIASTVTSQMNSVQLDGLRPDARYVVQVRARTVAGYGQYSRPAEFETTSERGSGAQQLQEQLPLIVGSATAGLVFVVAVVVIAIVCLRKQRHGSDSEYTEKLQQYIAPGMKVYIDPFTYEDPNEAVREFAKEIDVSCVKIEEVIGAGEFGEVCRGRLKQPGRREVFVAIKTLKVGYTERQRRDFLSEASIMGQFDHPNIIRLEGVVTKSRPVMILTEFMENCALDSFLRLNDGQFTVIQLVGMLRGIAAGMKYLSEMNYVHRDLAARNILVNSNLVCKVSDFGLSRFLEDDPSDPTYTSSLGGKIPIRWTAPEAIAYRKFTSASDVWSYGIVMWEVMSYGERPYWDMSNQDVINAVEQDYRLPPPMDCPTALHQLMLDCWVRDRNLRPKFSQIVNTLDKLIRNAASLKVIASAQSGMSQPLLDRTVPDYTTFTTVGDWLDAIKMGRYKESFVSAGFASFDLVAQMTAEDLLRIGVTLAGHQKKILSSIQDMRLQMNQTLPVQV

[3] = molecular target: T2, Ephrin type-B receptor 3 (Homo sapiens); settings: at 1 µM
[4] = molecular target: T3, Ephrin type-B receptor 4 (Homo sapiens) (UniProt P54760); settings: at 0.1 µM
T3 sequence (whole entry): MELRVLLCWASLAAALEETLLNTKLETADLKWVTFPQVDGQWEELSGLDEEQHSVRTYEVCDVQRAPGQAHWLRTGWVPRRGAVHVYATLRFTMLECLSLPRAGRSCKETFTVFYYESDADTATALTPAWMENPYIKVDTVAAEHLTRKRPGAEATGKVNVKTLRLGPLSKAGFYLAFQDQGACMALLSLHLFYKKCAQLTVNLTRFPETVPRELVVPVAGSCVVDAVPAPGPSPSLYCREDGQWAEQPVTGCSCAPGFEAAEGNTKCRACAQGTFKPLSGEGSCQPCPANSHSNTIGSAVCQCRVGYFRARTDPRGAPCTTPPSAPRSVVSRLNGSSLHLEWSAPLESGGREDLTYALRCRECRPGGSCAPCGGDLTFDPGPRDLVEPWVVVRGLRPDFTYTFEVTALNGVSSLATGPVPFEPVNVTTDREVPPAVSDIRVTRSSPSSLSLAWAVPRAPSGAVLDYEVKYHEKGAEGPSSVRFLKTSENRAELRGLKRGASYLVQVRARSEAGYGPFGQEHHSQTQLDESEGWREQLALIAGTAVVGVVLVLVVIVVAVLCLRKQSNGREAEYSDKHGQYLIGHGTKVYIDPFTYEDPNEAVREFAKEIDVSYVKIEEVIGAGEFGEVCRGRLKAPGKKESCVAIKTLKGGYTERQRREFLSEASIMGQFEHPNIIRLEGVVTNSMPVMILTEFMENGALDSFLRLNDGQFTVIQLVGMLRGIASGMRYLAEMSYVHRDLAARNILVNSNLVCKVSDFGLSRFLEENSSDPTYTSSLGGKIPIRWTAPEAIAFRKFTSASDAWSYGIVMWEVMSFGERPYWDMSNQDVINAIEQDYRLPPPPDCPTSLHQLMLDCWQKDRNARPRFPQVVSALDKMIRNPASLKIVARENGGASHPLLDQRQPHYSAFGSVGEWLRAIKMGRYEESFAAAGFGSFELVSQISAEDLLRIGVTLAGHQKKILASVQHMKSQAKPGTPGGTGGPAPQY

[5] = molecular target: T3, Ephrin type-B receptor 4 (Homo sapiens); settings: at 1 µM
[6] = molecular target: Receptor tyrosine-protein kinase erbB-2 (Homo sapiens) (UniProt P04626); settings: at 0.1 µM
[7] = molecular target: Receptor tyrosine-protein kinase erbB-2 (Homo sapiens) (UniProt P04626); settings: at 1 µM
[8] = molecular target: Receptor tyrosine-protein kinase erbB-4 (Homo sapiens) (UniProt Q15303); settings: at 0.1 µM
[9] = molecular target: Receptor tyrosine-protein kinase erbB-4 (Homo sapiens) (UniProt Q15303); settings: at 1 µM
[10] = molecular target: Tyrosine-protein kinase Fer (Homo sapiens) (UniProt P16591); settings: at 0.1 µM
[11] = molecular target: Tyrosine-protein kinase Fer (Homo sapiens) (UniProt P16591); settings: at 1 µM
[12] = molecular target: Tyrosine-protein kinase Fes/Fps (Homo sapiens) (UniProt P07332); settings: at 0.1 µM
[13] = molecular target: Tyrosine-protein kinase Fes/Fps (Homo sapiens) (UniProt P07332); settings: at 1 µM
[14] = molecular target: Fibroblast growth factor receptor 1 (Homo sapiens) (UniProt P11362); settings: at 0.1 µM
[15] = molecular target: Fibroblast growth factor receptor 1 (Homo sapiens) (UniProt P11362); settings: at 1 µM
[16] = molecular target: Fibroblast growth factor receptor 2 (Homo sapiens) (UniProt P21802); settings: at 0.1 µM
[17] = molecular target: Fibroblast growth factor receptor 2 (Homo sapiens) (UniProt P21802); settings: at 1 µM
[18] = molecular target: Fibroblast growth factor receptor 3 (Homo sapiens) (UniProt P22607); settings: at 0.1 µM
[19] = molecular target: Fibroblast growth factor receptor 3 (Homo sapiens) (UniProt P22607); settings: at 1 µM
[20] = molecular target: Fibroblast growth factor receptor 4 (Homo sapiens) (UniProt P22455); settings: at 0.1 µM;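 note: values are mean percent inhibition of FGFR4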
Sequence of Fibroblast growth factor receptor 4 (Homo sapiens) (P22455 22-802 limits assumed): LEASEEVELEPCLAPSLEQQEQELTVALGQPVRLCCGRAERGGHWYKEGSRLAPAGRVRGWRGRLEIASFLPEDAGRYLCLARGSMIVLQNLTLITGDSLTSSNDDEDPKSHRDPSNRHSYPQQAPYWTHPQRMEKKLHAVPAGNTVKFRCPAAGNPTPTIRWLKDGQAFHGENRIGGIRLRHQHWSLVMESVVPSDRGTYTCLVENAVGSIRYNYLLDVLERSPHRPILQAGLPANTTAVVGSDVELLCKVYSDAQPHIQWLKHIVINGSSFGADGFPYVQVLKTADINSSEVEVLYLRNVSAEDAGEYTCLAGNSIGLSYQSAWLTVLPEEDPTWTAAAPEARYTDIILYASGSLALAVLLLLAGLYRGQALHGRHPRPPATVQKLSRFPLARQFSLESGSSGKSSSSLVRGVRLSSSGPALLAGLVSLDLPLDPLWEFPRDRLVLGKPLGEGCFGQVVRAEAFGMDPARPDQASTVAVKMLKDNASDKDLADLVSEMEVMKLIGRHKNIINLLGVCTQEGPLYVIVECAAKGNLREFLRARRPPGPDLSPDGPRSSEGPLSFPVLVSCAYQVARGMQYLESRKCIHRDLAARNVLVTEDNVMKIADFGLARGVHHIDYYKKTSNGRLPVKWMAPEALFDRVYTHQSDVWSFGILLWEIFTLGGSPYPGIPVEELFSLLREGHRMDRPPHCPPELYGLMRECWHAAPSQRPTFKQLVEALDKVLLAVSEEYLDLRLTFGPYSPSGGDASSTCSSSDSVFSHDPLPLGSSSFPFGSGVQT

Sequence of Tyrosine-protein kinase Fer (Homo sapiens) (P16591 whole entry, looked up): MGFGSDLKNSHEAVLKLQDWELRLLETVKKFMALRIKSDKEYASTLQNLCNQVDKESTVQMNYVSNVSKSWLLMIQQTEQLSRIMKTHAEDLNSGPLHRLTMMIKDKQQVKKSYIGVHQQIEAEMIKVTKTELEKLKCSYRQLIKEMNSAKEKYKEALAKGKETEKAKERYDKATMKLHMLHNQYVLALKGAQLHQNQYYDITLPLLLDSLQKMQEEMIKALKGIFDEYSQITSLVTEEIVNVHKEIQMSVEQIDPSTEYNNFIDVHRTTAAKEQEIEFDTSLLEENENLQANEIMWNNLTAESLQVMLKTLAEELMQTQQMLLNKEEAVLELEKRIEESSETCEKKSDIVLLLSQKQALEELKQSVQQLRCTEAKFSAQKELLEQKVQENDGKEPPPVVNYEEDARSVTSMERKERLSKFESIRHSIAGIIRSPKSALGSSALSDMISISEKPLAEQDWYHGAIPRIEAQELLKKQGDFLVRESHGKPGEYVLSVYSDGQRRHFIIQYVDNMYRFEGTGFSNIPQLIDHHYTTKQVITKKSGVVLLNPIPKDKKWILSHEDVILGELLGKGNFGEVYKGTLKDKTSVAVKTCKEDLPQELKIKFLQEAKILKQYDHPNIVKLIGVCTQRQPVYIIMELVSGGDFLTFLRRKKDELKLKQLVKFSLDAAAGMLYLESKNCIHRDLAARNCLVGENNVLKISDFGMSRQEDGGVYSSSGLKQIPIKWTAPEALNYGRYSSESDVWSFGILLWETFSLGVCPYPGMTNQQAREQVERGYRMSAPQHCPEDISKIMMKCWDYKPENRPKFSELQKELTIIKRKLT
Sequence of Receptor tyrosine-protein kinase erbB-2 (Homo sapiens) (P04626 whole entry): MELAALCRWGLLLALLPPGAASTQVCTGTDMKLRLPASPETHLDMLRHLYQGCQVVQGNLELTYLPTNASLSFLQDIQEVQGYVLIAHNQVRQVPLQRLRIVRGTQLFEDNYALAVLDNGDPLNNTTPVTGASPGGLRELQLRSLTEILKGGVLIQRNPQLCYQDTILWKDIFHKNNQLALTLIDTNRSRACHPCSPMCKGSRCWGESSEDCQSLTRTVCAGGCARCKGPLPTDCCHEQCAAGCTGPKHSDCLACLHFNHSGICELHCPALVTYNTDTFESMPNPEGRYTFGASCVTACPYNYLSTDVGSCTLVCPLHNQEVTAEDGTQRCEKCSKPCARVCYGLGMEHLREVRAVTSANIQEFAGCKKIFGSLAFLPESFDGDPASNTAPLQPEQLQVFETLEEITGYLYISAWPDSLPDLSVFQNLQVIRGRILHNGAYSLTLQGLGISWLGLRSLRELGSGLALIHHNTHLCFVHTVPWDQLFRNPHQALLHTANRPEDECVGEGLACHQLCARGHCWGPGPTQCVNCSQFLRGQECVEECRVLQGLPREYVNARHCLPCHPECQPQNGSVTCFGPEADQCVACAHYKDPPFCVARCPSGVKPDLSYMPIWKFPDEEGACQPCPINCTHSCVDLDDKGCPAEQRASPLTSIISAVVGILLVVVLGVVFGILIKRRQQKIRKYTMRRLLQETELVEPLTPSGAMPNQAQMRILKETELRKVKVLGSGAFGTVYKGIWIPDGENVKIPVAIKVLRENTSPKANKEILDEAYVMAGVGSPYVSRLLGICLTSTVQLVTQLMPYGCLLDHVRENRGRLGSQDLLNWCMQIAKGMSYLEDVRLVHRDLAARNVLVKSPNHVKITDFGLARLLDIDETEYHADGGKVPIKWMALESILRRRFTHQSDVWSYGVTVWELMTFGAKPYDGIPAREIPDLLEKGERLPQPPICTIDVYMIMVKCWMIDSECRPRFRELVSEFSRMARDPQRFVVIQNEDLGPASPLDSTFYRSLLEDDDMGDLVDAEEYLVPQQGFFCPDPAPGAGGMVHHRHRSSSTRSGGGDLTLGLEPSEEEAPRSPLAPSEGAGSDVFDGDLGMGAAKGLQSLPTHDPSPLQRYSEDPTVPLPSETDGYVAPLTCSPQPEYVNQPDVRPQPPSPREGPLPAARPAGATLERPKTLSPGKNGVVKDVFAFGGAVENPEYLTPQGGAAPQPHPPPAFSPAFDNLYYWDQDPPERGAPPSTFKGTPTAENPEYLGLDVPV
Sequence of Receptor tyrosine-protein kinase erbB-4 (Homo sapiens) (Q15303 whole entry): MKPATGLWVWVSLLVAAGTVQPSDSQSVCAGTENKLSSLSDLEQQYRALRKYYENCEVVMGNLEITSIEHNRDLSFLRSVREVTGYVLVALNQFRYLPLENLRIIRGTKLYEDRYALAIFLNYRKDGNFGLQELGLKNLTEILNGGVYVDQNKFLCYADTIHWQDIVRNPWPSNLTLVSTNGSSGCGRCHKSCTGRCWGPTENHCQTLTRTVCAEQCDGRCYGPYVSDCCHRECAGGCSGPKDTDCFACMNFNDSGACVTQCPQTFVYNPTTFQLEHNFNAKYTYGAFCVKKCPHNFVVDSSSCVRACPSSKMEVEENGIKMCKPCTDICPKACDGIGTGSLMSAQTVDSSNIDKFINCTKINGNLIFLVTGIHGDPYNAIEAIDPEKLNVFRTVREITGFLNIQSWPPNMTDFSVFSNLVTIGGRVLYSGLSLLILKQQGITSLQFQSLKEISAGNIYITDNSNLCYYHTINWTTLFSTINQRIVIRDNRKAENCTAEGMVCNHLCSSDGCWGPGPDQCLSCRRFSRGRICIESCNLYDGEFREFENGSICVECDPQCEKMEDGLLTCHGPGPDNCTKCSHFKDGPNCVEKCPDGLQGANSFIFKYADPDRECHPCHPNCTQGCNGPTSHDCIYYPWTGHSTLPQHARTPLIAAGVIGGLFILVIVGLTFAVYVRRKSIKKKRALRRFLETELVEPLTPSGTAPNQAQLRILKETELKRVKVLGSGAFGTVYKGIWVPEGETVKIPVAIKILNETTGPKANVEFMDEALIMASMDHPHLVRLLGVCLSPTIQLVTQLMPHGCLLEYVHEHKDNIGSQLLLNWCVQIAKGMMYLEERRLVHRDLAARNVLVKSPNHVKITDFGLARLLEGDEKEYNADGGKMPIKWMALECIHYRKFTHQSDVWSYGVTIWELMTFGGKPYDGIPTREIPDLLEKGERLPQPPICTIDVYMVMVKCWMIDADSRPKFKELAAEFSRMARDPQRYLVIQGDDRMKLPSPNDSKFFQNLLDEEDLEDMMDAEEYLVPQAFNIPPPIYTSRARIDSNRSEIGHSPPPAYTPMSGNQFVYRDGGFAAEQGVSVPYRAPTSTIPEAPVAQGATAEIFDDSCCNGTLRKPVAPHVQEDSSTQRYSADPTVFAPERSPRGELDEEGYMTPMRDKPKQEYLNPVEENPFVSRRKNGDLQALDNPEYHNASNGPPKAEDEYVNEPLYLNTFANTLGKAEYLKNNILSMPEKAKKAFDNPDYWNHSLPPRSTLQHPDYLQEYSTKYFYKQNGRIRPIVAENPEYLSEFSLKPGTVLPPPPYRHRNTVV
Sequence of Fibroblast growth factor receptor 2 (Homo sapiens) (P21802 22-821 limits assumed): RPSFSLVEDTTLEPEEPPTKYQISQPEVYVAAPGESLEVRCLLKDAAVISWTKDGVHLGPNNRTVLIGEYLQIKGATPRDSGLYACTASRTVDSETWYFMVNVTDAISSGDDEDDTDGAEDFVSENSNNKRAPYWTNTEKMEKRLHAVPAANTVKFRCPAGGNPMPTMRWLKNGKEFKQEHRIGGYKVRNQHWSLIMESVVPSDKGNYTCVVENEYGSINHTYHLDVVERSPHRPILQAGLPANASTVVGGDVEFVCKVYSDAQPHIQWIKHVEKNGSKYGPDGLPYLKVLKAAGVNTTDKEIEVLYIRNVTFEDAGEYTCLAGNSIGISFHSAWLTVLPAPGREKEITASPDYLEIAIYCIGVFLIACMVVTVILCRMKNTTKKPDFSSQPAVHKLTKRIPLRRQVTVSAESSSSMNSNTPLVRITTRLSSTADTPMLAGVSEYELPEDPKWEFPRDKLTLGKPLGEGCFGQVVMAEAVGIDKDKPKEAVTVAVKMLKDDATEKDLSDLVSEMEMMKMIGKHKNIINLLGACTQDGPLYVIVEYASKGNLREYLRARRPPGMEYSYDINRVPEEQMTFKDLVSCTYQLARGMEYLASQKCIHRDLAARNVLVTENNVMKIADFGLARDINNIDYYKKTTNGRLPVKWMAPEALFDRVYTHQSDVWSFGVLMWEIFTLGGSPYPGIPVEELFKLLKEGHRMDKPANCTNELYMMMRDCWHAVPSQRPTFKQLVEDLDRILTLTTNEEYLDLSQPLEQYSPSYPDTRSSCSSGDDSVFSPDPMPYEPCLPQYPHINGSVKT

SMILES	inhibition [1]	inhibition [2]	inhibition [3]	inhibition [4]	inhibition [5]	inhibition [6]	inhibition [7]	inhibition [8]	inhibition [9]	inhibition [10]	inhibition [11]	inhibition [12]	inhibition [13]	inhibition [14]	inhibition [15]	inhibition [16]	inhibition [17]	inhibition [18]	inhibition [19]	inhibition [20]
COc1cc(N2CCN(C(C)C)CC2)ccc1Nc1nc(Nc2ccc(F)cc2C(=O)NC[C@@H](O)CO)c2cc[nH]c2n1	6.9%	0.85%	-0.23%	-2.73%	-3.91%	3.24%	10.5%	9.31%	15.7%	17.7%	60.2%	4.45%	20.1%	-0.71%	5.9%	1.11%	1.86%	1.06%	3.63%	-2.86%
NCc1ccc(-n2c(-c3nonc3N)nc3cnccc32)cc1	8.48%	7.61%	3.86%	2.23%	1.42%	2.39%	2.56%	16.3%	18%	3.01%	5.77%	12.8%	13%	4.07%	6.76%	6.5%	9.9%	9.59%	6.14%	-4.29%
CCS(=O)(=O)c1ccc(OC)c(Nc2ncc(-c3cccc(-c4ccccc4F)c3)o2)c1	11.9%	2.15%	0.93%	0.78%	8.8%	-0.34%	2.22%	5.89%	15.2%	0.83%	2.29%	-0.07%	0.23%	6.92%	40%	29.3%	60.6%	29.3%	65.5%	3.01%
COc1cc2ncn(-c3cc(OCCc4ccccc4)c(C(N)=O)s3)c2cc1OC	6.52%	2.67%	2.11%	2.03%	2.56%	2.58%	2.47%	13.8%	13.1%	4.91%	1.49%	1.6%	1.71%	14.8%	2.62%	1.97%	3.63%	2.83%	2.85%	-0.14%
COc1cc(C)c(N(C)C(=O)CN(C)C)cc1Nc1nc(Nc2cccc(F)c2C(N)=O)c2cc[nH]c2n1	4.5%	-1.17%	-3.39%	-2.25%	-3.91%	-0.03%	-3.53%	4.41%	4.97%	9.81%	23%	5.04%	10.7%	0.07%	-3.58%	-2.28%	-2.01%	-0.36%	-2.8%	-3.66%
O=C(Nc1n[nH]c2cc(-c3ccccc3)ccc12)C1CC1	17.1%	2.9%	2.89%	2.92%	4.63%	4.46%	1.33%	13.8%	15.8%	6.13%	5.6%	2.97%	2.53%	8.51%	2.95%	3.3%	7.98%	6.47%	5.96%	-0.91%
NS(=O)(=O)c1ccc(N/N=C2\C(=O)Nc3ccc(C(=O)NCCCn4ccnc4)cc32)cc1	13.3%	5.75%	4.37%	1.61%	5.27%	4.39%	5.69%	8.45%	14.6%	–	–	2.9%	3.18%	1.31%	4.32%	3.11%	8.85%	4.75%	5.37%	-9.93%
Fc1ccc(-c2c(-c3ccncc3)nc3n2CCS3)cc1	6.7%	1.23%	1.23%	-4.56%	-2.17%	1.03%	0.17%	2.91%	4.97%	0.77%	1.89%	1.15%	0.99%	-4.25%	0.23%	-1.78%	0.6%	1.37%	1.47%	-6.43%
CN(C)CCCNc1nccc(-c2c(-c3ccc(F)cc3)nn3cc(C(F)(F)F)ccc23)n1	19.7%	0.41%	-0.85%	-2.73%	0.9%	0.46%	-1.57%	0.88%	-0.51%	1.94%	1.37%	0.87%	1.2%	0.95%	0.04%	-2.72%	0.99%	-1.5%	-0.97%	-3.68%
CN1CCN(CCCNc2nc3ccc(Oc4ccc(NC(=O)Nc5cc(C(F)(F)F)ccc5F)cc4)cc3[nH]2)CC1	58.8%	-3.09%	-6.41%	-1.44%	16.4%	-2.7%	-2.07%	3.38%	2.56%	3.88%	3.71%	1.57%	1.53%	-4.14%	0.63%	-1.49%	1.51%	-0.95%	-0.55%	-2.64%
CCC(=O)Nc1ccc(C)c(-c2ccc(C(=O)NCC3CC3)cc2)c1	7.83%	2.63%	4.65%	0.55%	1.51%	2.99%	3.96%	9.79%	13.9%	-0.76%	1.35%	3.63%	2.61%	2.39%	4.4%	3.64%	5.39%	2.42%	2.89%	2.19%
